PubChem BioAssay (NCI)
This is part of a sample that, as a whole, favours compounds with a hit. Of some 83,000 tested, about 20% had one in any assay.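 Percent growth is the endpoint: 0 to 100 indicates growth inhibition (40 means 60% inhibition), 0 means no net growth, and negative values indicate cell death.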 Values without a mark were called inactive. Calls of active or inactive are those of the source. Rule for the calls: active = growth percent below 10; inactive = the rest.

Test system: MDA-MB-468 breast
Test: NCI-60 one-dose screen, 48 h (100 = growth as untreated, 0 = no growth, -100 = all killed)
Settings: 10 µM unless noted

SMILES | growth
COc1cc(OC)c(S(N)(=O)=O)cc1C(C)=O | 98.4%
NCCOc1ccccc1/C=C1\c2ccccc2-c2ccc([N+](=O)[O-])cc21 | -36.1% (active)
Ic1ccc(Nc2nc3nonc3nc2Nc2ccc(I)cc2)cc1 | -4.36% (active)
COc1ccc(Cc2cnc(NC(=O)c3ccc4c(c3)OCCO4)s2)cc1 | 19.1%
Oc1c(Cl)cc(Oc2cc(Cl)c(O)c(CN3CCOCC3)c2)cc1CN1CCOCC1 | 84%
COc1ccc(-c2nn(-c3ccccc3)cc2/C=C2/SC(=S)N(C)C2=O)cc1 | 89.1%
COc1ncnc2[nH]cc(CN3CCN(c4ccc(F)cc4)CC3)c12 | 108%
C/C(=N/O)c1ccc(NC(=O)Cn2nc(-c3ccc(Cl)cc3)nc2N)cc1 | 100%
CCN(CC)CC#CCOC(=O)[C@]1(C)CCC[C@]2(C)c3ccc(C(C)C)cc3CC[C@@H]12 | 65.3%
Oc1ccc(Cc2ccc(O)c3ncccc23)c2cccnc12 | -16% (active)
COc1cc(C(=O)c2c(-c3ccccc3)oc3ccccc23)cc(OC)c1O | 0.857% (active)
Cc1ccc(C)c(CCO)c1 | 93.5%
CCOC(=O)C(Cc1ccccc1)(C(=O)OCC)C(Br)C(=O)c1ccccc1 (stereo unspecified) | -9.41% (active)
CC12OC(CC(O)C1O)n1c3ccccc3c3c4c(c5c6ccccc6n2c5c31)C(=O)N(CCN1CCCC1)C4=O (stereo unspecified) | 3.48% (active)
O=C(c1ccccc1)c1ccc(-c2ccc(O)cc2)cc1 | -16.5% (active)
CN(C)S(=O)(=O)c1ccc(-c2nc(C(Cl)Cl)nc3cc(-c4ccc(F)cc4)nn23)cc1 | -46.2% (active)
